# Bioassay records: PubChem, National Center for Advancing Translational Sciences (NCATS)
# Shown are actives, neighbours in structure and some others; about 9.9% of the full set was active somewhere.
# HPGD inh: inhibitors of human 15-hydroxyprostaglandin dehydrogenase (HPGD); purified HPGD, NADH fluorescence kinetic, PGE2 substrate; AID 894; 150,000 compounds, 4.3% hits; Potency, µM, for inactives: at the top dose activity change, negative = inhibition, usual class: inhibitors; P15428
#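 20 nM HPGD preincubated 15 min at room temperature with compound in 50 mM Tris-HCl pH 8, 0.01% Tween 20. Started with 1 mM NAD+ and 30 uM prostaglandin E2; NADH fluorescence (360/450 nm) read 5 times over 30-s intervals, last minus first.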
# JMJD2E inh: JMJD2E (human) inhibition. B2RXH2. JMJD2E catalytic domain, FDH-coupled NADH fluorescence (FDH is formaldehyde dehydrogenase). Potency, µM (titrated, usually from 57.1 µM), for inactives: top-dose activity change, negative = inhibition, actives largely listed as inhibitors. 230,000 compounds, 1.6% hits. AID 2147;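 further: 0% = wells with enzyme and -100% = buffer wells without enzyme; nearly all actives have a fitted effect of over 50% in size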
# Target sequence (B2RXH2 1-337 limits assumed): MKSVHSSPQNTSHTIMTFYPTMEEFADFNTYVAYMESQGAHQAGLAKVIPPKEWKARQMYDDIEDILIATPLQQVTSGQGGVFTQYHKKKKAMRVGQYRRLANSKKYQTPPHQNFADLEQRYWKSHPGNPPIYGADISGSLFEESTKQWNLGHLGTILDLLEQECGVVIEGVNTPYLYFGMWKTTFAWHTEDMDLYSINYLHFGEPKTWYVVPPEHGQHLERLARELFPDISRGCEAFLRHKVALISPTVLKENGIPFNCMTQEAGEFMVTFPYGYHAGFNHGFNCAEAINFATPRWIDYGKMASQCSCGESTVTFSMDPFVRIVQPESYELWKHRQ
# ALDH1A1 inh: inhibitors of human aldehyde dehydrogenase 1A1; P00352; Purified ALDH1A1, NADH fluorescence, propionaldehyde substrate; Potency, µM (highest dose often 75.3 µM), without a hit: top-dose activity, negative = inhibition, most hits filed as inhibitors; 220,000 compounds, 7.3% hits;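 further: plate controls were no enzyme wells and a reference inhibitor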
# Tau fluor counter: counter-screen for tau fibril formation inhibitors | tau K18 P301L Alexa594 fluorescence, heparin fibrillization | Potency, µM (doses to about 57.7 µM), for inactives: at the highest dose activity change, negative = decrease | 280,000 compounds, 0.93% hits; active means well fitted curve in the direction sought with a large enough effect; inconclusive means small, poorly fitted or top-dose-only effect, or another doubt; inactive means no such curve, though single readings can be large; an effect the other way counts as inactive or inconclusive; further: nearly all actives have a fitted effect of over 55% in size
#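 Human K18 P301L tau (15 uM unlabeled plus 0.24 uM Alexa 594-labeled, final) in 100 mM sodium acetate pH 7 was mixed with compound and 20 uM heparin and incubated 6 hr at 37 C.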
# Tau fibril FP: tau fibrillization inhibition (FP); P10636; K18 P301L tau heparin fibrillization, Alexa594 FP, 6 h; Potency, µM (series often up to 57.7 µM), for inactives: at the top dose activity, negative = inhibition, most hits filed as inhibitors; 280,000 compounds, 0.39% hits; AID 1468; active means well fitted curve in the direction sought with a large enough effect; inconclusive means small, poorly fitted or top-dose-only effect, or another doubt; inactive means no such curve, though single readings can be large; an effect the other way counts as inactive or inconclusive; further: nearly all actives have a fitted effect of over 55% in size
# Target sequence (P10636 561-689 P618L limits assumed): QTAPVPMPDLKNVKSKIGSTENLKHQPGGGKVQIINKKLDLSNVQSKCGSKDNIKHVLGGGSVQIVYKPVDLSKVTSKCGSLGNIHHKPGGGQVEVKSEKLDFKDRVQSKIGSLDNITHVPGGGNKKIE
#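 Compound effects on tau fibrillization are measured by Alexa 594 fluorescence polarization (ex 555, em 632 nm). K18 P301L tau is used at 15 uM with 0.24 uM labeled tracer, and 20 uM heparin induces aggregation over 6 hr at 37 C.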
# Tau fibril ThT: tau fibrillization inhibition (ThT binding); recombinant tau K18 P301L (four-repeat tau fragment), heparin-induced fibrillization, ThT fluorescence; 270,000 compounds, 2.1% hits; Potency, µM (titrated, usually from 57.4 µM), for inactives: top-dose activity, negative = inhibition, usual class: inhibitors; active means well fitted curve in the direction sought with a large enough effect; inconclusive means small, poorly fitted or top-dose-only effect, or another doubt; inactive means no such curve, though single readings can be large; an effect the other way counts as inactive or inconclusive; further: nearly all actives have a fitted effect of over 55% in size
#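 Heparin-induced fibrillization of the P301L-mutant K18 repeat-domain fragment of human tau was followed by ThT binding in quantitative high-throughput format.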
# An asterisk follows results filed as active; ? = inconclusive; / = no result given; [ ] = another dose, or the depositor's remark. Unless noted, the call rests on the fitted dose curve; in most records, active means well fitted inhibition curve with a large enough effect (not every such curve was filed as active); inconclusive means small, poorly fitted or top-dose-only effect, or another doubt; inactive means no such curve, though single readings can be large or run the other way. Unless noted, on the % scale 0 is the no-effect control and ±100 the full control effect; potency means the concentration at half of the fitted maximal effect.
SMILES,HPGD inh,JMJD2E inh,ALDH1A1 inh,Tau fluor counter,Tau fibril FP,Tau fibril ThT
Cc1ccc2nc3c(c(C(=O)OCC(=O)NC4CCS(=O)(=O)C4)c2c1)CCCC3 (stereo not given),/,?,?,-2%,0%,-7%
Cc1ccc(Cn2c(N3CCCCCC3)nc3c2c(=O)[nH]c(=O)n3C)cc1,-15%,-1%,1.6µM*,-9%,2%,-5%
O=C(O)CC12CC3CC(C1)CC(n1ncc(NCC4CCCO4)c(Cl)c1=O)(C3)C2 (stereo not given),/,-10%,25µM*,-7%,6%,-11%
Cc1ccc(/C(=N/Nc2nc3ccccc3s2)C2=C(O)c3ccccc3C2=O)cc1,/,-3%,-2%,?,-1%,?
CCN(/C=N/c1sc2c(c1C#N)CCCCC2)CC,-22%,3%,?,-22%,?,?
CCC(C)/C(C)=N/NC(=O)CSc1nc2ccccc2[nH]1 (stereo not given),/,4%,-16%,2%,-3%,-9%
CCN(N=Nc1cccc([N+](=O)[O-])c1)c1cccc([N+](=O)[O-])c1,-17%,2%,?,?,3%,?
O=C1CS/C(=N/N=C/c2ccccc2)N1Cc1ccco1,/,3%,11µM*,-17%,0%,-20%
CS(=O)(=O)N1CCC(C(=O)Nc2ccc(Cl)c(Cl)c2)CC1,/,-1%,2%,-20%,-5%,-8%
CCc1nn(CCCC(=O)NCc2ccc(OC)c(OC)c2)c(=O)c2cc3occc3n12,/,/,/,-10%,-7%,-11%
COC(=O)CCC(=O)COc1ccccc1C#N,14µM*,3%,?,-1%,4%,-8%
O=C(NCC1CCCO1)C1CC(c2ccccc2Cl)=NO1 (stereo not given),20µM*,8%,10%,-7%,1%,-13%
CC(C)c1nc2sc3c(=O)[nH]c(=S)[nH]c3c2c2c1CCC2,16µM*,3%,?,-17%,0%,?
C[C@@H](C(=O)NCc1ccc(S(C)(=O)=O)cc1)[C@H]1C[C@]1(C)[C@H](NC(=O)OCc1ccccc1)c1ccccc1,-19%,5%,6.3µM*,-17%,3%,?
CC(=O)c1cccc(NS(=O)(=O)c2ccc3c(c2)oc(=O)n3C)c1,-23%,1%,22µM*,0%,8%,-1%
Cc1cccc(N(C)C(=O)COc2cc(=O)n(C)c3ccccc23)c1,-10%,-8%,-16%,-1%,7%,-6%
S=c1[nH]nc(-c2ccc3ccccc3n2)n1-c1ccccc1Cl,10µM*,4%,-6%,14%,4%,11%
COc1ccccc1CN1C(=O)[C@@H]2C(CCC(N)=O)NC3(C(=O)Nc4c3ccc(Cl)c4C)[C@@H]2C1=O (stereo not given in full),-8%,11%,0.22µM*,-7%,0%,-6%
O=C(Nc1ccc(NC(=O)c2ccco2)nc1)c1ccccn1,-24%,?,14µM*,-2%,-2%,?
CCOC(=O)c1c(C)[nH]c(C(C)=O)c1C,-15%,-3%,8.9µM*,3%,3%,-8%
O=C(CSCCO)Nc1ccccc1,-21%,-4%,6%,2%,0%,3%
O=C(NCCc1ccccc1)C1(c2cccs2)CCOCC1,/,/,/,-9%,-20%,-6%
COc1cc(OC)c(C(=O)COc2ncnc3ccccc23)c(OC)c1,-2%,0%,16µM*,0%,8%,-8%
COc1ccc(C[C@H]2CN3C(=NC[C@H]3Cc3ccccc3)N2CCNC(=O)CCC2CCCCC2)cc1,/,-3%,10µM*,-1%,0%,?
COc1cc([N+](=O)[O-])ccc1NC(=O)CSc1nc2ccccc2n1-c1ccccc1,-9%,0%,10µM*,-27%,-6%,-13%
SMILES,HPGD inh,JMJD2E inh,ALDH1A1 inh,Tau fluor counter,Tau fibril FP,Tau fibril ThT
CCOC(=O)c1c(C)oc2nc(C)nc(N(C)Cc3ccccc3)c12,/,/,/,-19%,2%,-18%
Cc1nnc(SCC(=O)NCCN2C(=O)CSC2=O)n1-c1ccccc1,/,1%,-7%,-2%,-1%,4%
O=C1c2ccccc2C(=O)c2c(NC3CCCCC3)ccc(Nc3ccc(S(=O)(=O)O)cc3)c21,-17%,/,2%[13.5 µM],/,/,/
Fc1ccc(-c2[nH]ncc2CN(CC2CCC2)CC2CCCO2)c(F)c1 (stereo not given),/,-7%,-2%,-4%,5%,-1%
O=C(c1ccc(Cl)cc1)N1CCN(C(=O)c2ccco2)CC1,-5%,1%,25µM*,-16%,1%,-14%
O=C(O)Cc1ccc(NC(=S)NCc2ccco2)cc1,-12%,-5%,4%,4%,-7%,0%
Cc1ccc(-n2c(N)c(C(=O)NCc3cccnc3)sc2=S)cc1,25µM*,-2%,?,-2%,-10%,-5%
O=C1OC(c2ccccc2)=C/C1=C/c1cccs1,-5%,?,-4%,?,?,3.2µM*
Cc1nn(-c2ccccc2)c(N)c1Sc1cccc([N+](=O)[O-])c1,25µM*,-11%,?,-20%,7%,-12%
CCNC(=O)CC1C(=O)N(c2ccc(F)cc2)C(=O)N1CCOC (stereo not given),/,/,/,5%,-3%,4%
Nc1c(C(=O)Nc2ccccc2Br)sc2nc(-c3cccs3)ccc12,/,/,/,3.2µM*[quencher],?,?
O=C(NCc1n[nH]c(=S)n1-c1ccccc1)c1ccc(S(=O)(=O)N2CCOCC2)cc1,-15%,2%,18µM*,-2%,0%,-4%
O=C1N=C(O)CN1/N=C\c1ccc(-c2ccc([N+](=O)[O-])cc2)o1,-24%,14%,-1%,-10%,3%,14µM*
CC1(C)Cc2c(c(-c3ccco3)[nH]c(=O)c2C#N)CS1,14µM*,?,5.6µM*,-14%,?,?
COc1ccc(S(=O)(=O)Nc2cc(C(=O)NC(C)C)ccc2N2CCOCC2)cc1,-24%,0%,0.79µM*,-14%,-2%,-8%
O=C(O)c1cccc(Cn2c(Cl)c(/C=N/NC(=O)c3ccccc3O)sc2=O)c1,/,-7%,4%,-21%,-3%,-24%
CCOc1ccc(C(=O)NCCO)cc1,/,0%,14%,2%,-13%,0%
CCC(=O)Nc1ccc2c(c1)C(=O)c1ccccc1C2=O,-10%,10%,7.9µM*,-19%,1%,?
O=C(CC(c1ccccc1)c1ccccc1)NCCO,-10%,1%,2%,4%,-2%,11%
CCN(CC)S(=O)(=O)c1ccc(NC(=S)NC(=O)CC(C)C)cc1,-15%,5%,-13%,-22%,-6%,-5%
